Test results from PubChem BioAssay AID743461 (Broad Institute, 2014).
Some of the results follow. Unmarked numbers belong to inactive results.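 The calls were made as follows: active = fitted dose curve reaching 40% activity at or below the highest valid dose tested; inconclusive = flat fit between 30% and 70%, or an unusable fit; inactive = the rest.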

Assay: inhibitors of PGC-1a-driven COX5a expression, dose response, cell-based, C2C12 myotubes, RT-qPCR, cherry-picked samples (AID 743461)
Settings: C2C12 myotubes PGC-1a adenovirus, at 0.0285 µM

SMILES: N#Cc1ccc(-c2ccc(C3[C@@H]4CN(S(=O)(=O)c5ccc(F)cc5)C[C@H]3N4)cc2)cc1 (stereo partly specified)
- maximal activity: -35.2%
